# Bioassay records deposited in PubChem BioAssay by National Center for Advancing Translational Sciences (NCATS).
# Gal4-VP16 FLuc: counter-screen for ROR gamma inhibitors: Gal4-VP16 reporter | Drosophila S2 Gal4-VP16 UAS-luciferase, luminescence, 20 h | Potency, µM (doses to about 53.6 µM), for the others: at the top dose activity, negative = inhibition, actives largely listed as inhibitors | hit rate 3.5% among 310,000;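 note: Gal4-VP16 expression switched on by copper sulfate through the metallothionein promoter; potency is the fitted concentration of half-maximal effect; % is set by controls: 0 for no effect and ±100 for the full control effect; nearly all actives have a fitted effect of over 50% in size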
# CtBP-E1A blk: CtBP/E1A binding inhibition. AlphaScreen GST-E1A/His-CtBP binding, 1536-well; stronger effect = lower value. activity change, % (test concentration not listed). hit rate 0.49% among 340,000. AID 651724; in the data active = activity change below about -65%; inconclusive = mostly about -30% to -63%; note: % is set by controls: 0 for no effect and ±100 for the full control effect
#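 AlphaScreen with 125 nM GST-E1A and 125 nM His-CtBP (5X stocks) in Tris pH 8.0, 300 mM NaCl, BSA, Tween 20, TCEP. Compounds preincubated 2 h at 37 deg C, then glutathione donor/nickel acceptor beads added for 1 h at 37 deg C in dark.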
# MBNL1 CUG block: inhibitors of human MBNL1 binding to CUG repeat RNA; AID 2675; Potency, µM (series often up to 57.5 µM), for inactives: at the highest dose activity change, negative = inhibition, most hits filed as inhibitors; TR-FRET MBNL1-His/biotin-(CUG)12 binding, 665/545 ratio; hit rate 0.036% among 280,000; active = well fitted inhibition curve with a large enough effect in the signal ratio, with a control signal flat, not every such curve was filed as active; inconclusive = small, poorly fitted or top-dose-only effect, or effect the other way, or a change in a side signal; inactive = no such curve, though single readings can be large or run the other way; the % refers to the signal ratio; note: potency is the fitted concentration of half-maximal effect; % is set by controls: 0 for no effect and ±100 for the full control effect
#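 MBNL1-His + Biotin-(CUG)12, cpd titration 92 nM–58 uM; Tb anti-His Ab 0.055 ng/ul, SA-XL665 5 nM (final); 60 min RT; ratiometric 665/545 nm, Ex 340 nm; normalized to buffer and full-complex controls.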
# RORg inh: ROR gamma (mouse) transcription inhibition | P51450 | Drosophila S2 Gal4-RORgamma UAS-luciferase reporter, 20 h | Potency, µM (titrated, usually from 53.6 µM), for inactives: top-dose activity change, negative = inhibition, usual class: inhibitors | hit rate 5.4% among 310,000 | AID 2551; note: potency is the fitted concentration of half-maximal effect; % is set by controls: 0 for no effect and ±100 for the full control effect; nearly all actives have a fitted effect of over 60% in size
#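 Read-out: Photinus luciferase luminescence; inhibitors lower reporter signal. Insect Schneider cells with Gal4-ROR gamma fusion under metallothionein promoter, UAS reporter; 700 uM final copper sulfate induction, 20 hr, ambient temperature.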
# CBFb RUNX1 block: CBF-beta/RUNX1 interaction disruption; Q01196+Q13951; AlphaScreen CBFb-His/RUNX1-biotin binding, biochemical; Potency, µM (highest dose often 59.8 µM), without a hit: top-dose activity, negative = inhibition, hits mostly inhibitors; 230,000 tested, under 10 active; AID 1477; note: % of control where 0% means no effect
# Target sequence (Q01196 whole entry, looked up): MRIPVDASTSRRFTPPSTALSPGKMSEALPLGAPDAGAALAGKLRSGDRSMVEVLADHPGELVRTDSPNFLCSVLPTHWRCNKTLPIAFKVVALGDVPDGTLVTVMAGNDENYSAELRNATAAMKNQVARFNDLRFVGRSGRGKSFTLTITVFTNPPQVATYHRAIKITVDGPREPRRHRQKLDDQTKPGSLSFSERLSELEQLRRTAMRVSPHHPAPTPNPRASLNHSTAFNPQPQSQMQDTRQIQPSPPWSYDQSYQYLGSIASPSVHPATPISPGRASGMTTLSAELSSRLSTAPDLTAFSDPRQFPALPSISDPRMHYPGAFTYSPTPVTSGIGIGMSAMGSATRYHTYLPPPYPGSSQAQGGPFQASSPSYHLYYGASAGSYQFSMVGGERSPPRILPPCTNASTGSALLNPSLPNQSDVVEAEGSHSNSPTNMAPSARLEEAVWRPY
# Target sequence (Q13951 whole entry, looked up): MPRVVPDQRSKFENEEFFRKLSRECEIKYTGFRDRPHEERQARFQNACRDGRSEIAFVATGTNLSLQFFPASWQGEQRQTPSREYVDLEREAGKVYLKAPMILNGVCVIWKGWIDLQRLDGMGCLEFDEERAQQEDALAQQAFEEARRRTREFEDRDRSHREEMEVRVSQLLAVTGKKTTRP
#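 Proteins preincubated together for 20 min at RT before compound addition; 15 min later, nickel and streptavidin beads were added and left 90 min prior to AlphaScreen measurement.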
# Six1-Eya2 blk: blocks human Six1 binding to Eya2; activity change, % (concentration not given with the values); hit rate 0.56% among 360,000; AlphaScreen GST-Six1/His-Eya2 binding, biochemical; stronger effect = lower value; in the data active = activity change below about -65%; inconclusive = mostly about -30% to -63%; note: % is set by controls: 0 for no effect and ±100 for the full control effect
#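 GST-Six1 + His-Eya2 (5X stock: 250/500 nM); Tris pH 8.0, 300 mM NaCl, 0.05% BSA, 0.02% Tween 20; GSH donor/Ni acceptor beads; 1 h 37 °C dark; AlphaScreen readout.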
# The depositor's hits bear a star; u = inconclusive; x = no result shown; [ ] = dose if it differs, or a comment. Most compounds without a hit are left out; they make up all but 5.5% or so of the library. Unless noted, calls come from the whole dose curve; as a rule, active = well fitted curve in the direction sought with a large enough effect; inconclusive = small, poorly fitted or top-dose-only effect, or another doubt; inactive = no such curve, though single readings can be large; an effect the other way counts as inactive or inconclusive.
SMILES,Gal4-VP16 FLuc,CtBP-E1A blk,MBNL1 CUG block,RORg inh,CBFb RUNX1 block,Six1-Eya2 blk
COc1ccccc1N1CCN(C(=O)C2CCC(Cn3c(=S)[nH]c4ccccc4c3=O)CC2)CC1 (configuration not stated),5µM*,-26,-4%,2.5µM*,1%,-23
COc1cc(OC)cc(C(=O)Nc2nnc(-c3cccnc3)o2)c1,4.5µM*,-17,0%,1.4µM*,u,u
FC(F)(F)c1ccccc1-n1c(-c2ccco2)n[nH]c1=S,u,1,4%,14µM*,x,9
O=C(Oc1cccc(C(=S)N2CCOCC2)c1)c1ccc([N+](=O)[O-])cc1[N+](=O)[O-],u,5,u,-26%,x,-69*
COc1ccccc1-c1cn(-c2ccccc2)c(=S)[nH]1,5.6µM*,0,4%,2.8µM*,x,7
O=C(OCc1ccccc1)/C(=C/c1cccc([N+](=O)[O-])c1)NC(=O)c1ccco1,x,u,u,x,x,-7
COCCCN1C(=O)c2ccc(C(=O)OCC(=O)N3CCN(c4ccccc4)CC3)cc2C1=O,x,-14,x,x,x,-2
O=C(Cc1ccccc1)NNC(=S)Nc1ccccc1,-17%,2,-2%,u,6%,-11
O=C(Nc1cccc2ccccc12)N1N=CCC1c1ccccc1 (configuration not stated),-9%,-1,-2%,16%,15%,0
CCCc1cc(=O)n2[nH]cc(-c3ccc(Cl)cc3)c2n1,3.2µM*,0,8%,4.5µM*,x,1
CCC(=O)Nc1cc2c3c(c1)CCN3C(=O)CC2,5%,x,-2%,-20%,x,6
Cc1[nH]c2ccccc2c1/C=N/NC(=O)c1cccc(Br)c1,11%,-10,3%,-42%,x,-9
COC(=O)c1c(C(=O)OC)c2ccccn2c1C(=O)c1ccccc1,28%,11,19%,u,x,2
O=C(Nc1nccs1)c1ccc(S(=O)(=O)c2ccccc2)cc1,-11%,11,2%,-38%,3%,8
CC(C)(C)c1ccc(OCC(=O)NNC(=S)NC(=O)c2ccco2)c(Br)c1,8.9µM*,-12,5%,5µM*,x,-3
O=C1N(Cc2cccc(Cl)c2)C[C@@H]2C[C@@H](c3ccc4nonc4c3)N3CCC[C@@]123,0%,6,-11%,2%,0%,-7
CCn1c(=N)n(CC(=O)c2cccc([N+](=O)[O-])c2)c2ccccc21,-2%,-2,-1%,-25%,-3%,-2
CSCc1nc2scc(-c3ccccc3)c2c(=O)[nH]1,8%,-5,29%,23%,6%,-5
O=C(Nc1ccc([N+](=O)[O-])cc1)Nc1ccc(OC(F)F)c(Cl)c1,13µM*,-11,-2%,u,-1%,-18
CCOC(=O)c1ccc(N2C(=O)C=CC2=O)cc1,7.1µM*,6,-4%,10%,-3%,-1
COc1ccc(-c2nc3cnc(OC)nc3n(C3CC3)c2=O)cc1,-22%,x,x,-3%,x,x
CCCCn1c(N)c(N(CCOC)C(=O)CSCc2cccc(C)c2)c(=O)[nH]c1=O,x,-5,x,x,x,4
Cc1cc(/C=C(/C#N)c2nc3ccccc3[nH]2)c(C)n1-c1ccccc1C(=O)O,-21%,0,u,11%,4%,u
CCc1nc(N2CCCC(C)C2)c2oc3ccccc3c2n1 (configuration not stated),4µM*,21,-15%,-88%,22%,14
CC(C)C[C@@H]1CC2=C(C(=O)OC(C)(C)O2)[C@H](c2ccc(Cl)cc2)O1,x,6,x,x,x,14
SMILES,Gal4-VP16 FLuc,CtBP-E1A blk,MBNL1 CUG block,RORg inh,CBFb RUNX1 block,Six1-Eya2 blk
Cc1ccc(Nc2nc(N)nc(CC#N)n2)cc1,-3%,4,-5%,17%,2%,3
Cn1c(=O)c2sccc2n2c(CCCC(=O)N3CCN(c4ccccn4)CC3)nnc12,-6%,x,-8%,0%,x,9
O=C(N/N=C/c1cn(-c2ccccc2)nc1-c1cccnc1)c1cccnc1,u,-9,7%,14µM*,6%,-21
CCN1C(=NCCc2cccs2)N[C@@H](CCc2ccccc2)[C@H](C(=O)NCCc2cccs2)[C@H]1C,-10%,x,25%,-26%,x,x
COc1ccccc1-n1c(Cc2cccs2)n[nH]c1=S,-17%,4,-2%,10µM*,11%,-1
COc1cccc(NC(=O)C2(C)CCCN(C(C)C)C2)c1 (configuration not stated),x,8,x,x,x,-3
O=C(NCc1cccnc1)c1ccc(-c2ccc(Cl)cc2)o1,-12%,x,16%,u,6%,-18
Cc1cccc(/C=N/NC(=O)C[n+]2ccccc2)c1,x,0,x,x,x,-3
Cc1ccc(OCc2ccc(C(=O)Nc3nc4ccccc4n3Cc3ccccc3)o2)c([N+](=O)[O-])c1,0.32µM*,-1,-1%,u,-1%,-1
O=C(CN1CCN(S(=O)(=O)c2ccc3c(c2)OCCO3)CC1)Nc1cccc(F)c1,x,0,x,x,x,-6
COc1ccc(-c2cc(C(F)(F)F)nc(S(=O)(=O)CCC(=O)N3CCOCC3)n2)cc1,u,-5,-13%,8.9µM*,2%,3
O=c1c2cc(N3CCOCC3)ccc2[nH]c(=S)n1CCc1ccccc1,3.2µM*,-8,16%,2µM*,8%,4
CC1=NN(c2ccccc2C(=O)O)C(=O)C1N=Nc1ccccc1 (configuration not stated),-9%,x,13%,26%,x,-5
COC(=O)C1=C(C)N(C)C(=O)NC1c1cccc2ccccc12 (configuration not stated),-6%,0,5%,-25%,x,-7
Cc1ccc(NC(=S)Nc2ccc(S(=O)(=O)Nc3ncccn3)cc2)cc1Cl,u,x,x,32µM*,-2%,x
CCOc1cc(NC(=O)CCl)c(OCC)cc1NC(=O)CCl,20µM*,5,-1%,13µM*,1%,2
CCNC(=S)N/N=C(\C)c1ccc2ccccc2c1OC(F)F,7.1µM*,-28,0%,1.3µM*,-6%,-30
COc1ccc2[nH]c(C)c(CCNC(=S)Nc3cc(C)ccc3C)c2c1,u,-5,-17%,5µM*,-4%[2.36 µM],9
C=CCN(CC=C)C(=S)NC(=O)c1ccc(C)c(Br)c1,0.13µM*,12,-3%,0.28µM*,-10%,-1
CCCCc1c(C)nn(-c2nnc3c4ccccc4n(CC)c3n2)c1C,4µM*,-5,11%,1.8µM*,-1%,-6
COc1ccc(C(=O)NC(=S)NCc2ccc(-c3nc4ccccc4o3)cc2)cc1OC,2.5µM*,1,-6%,1.3µM*,5%,0
CCCCCc1cc(=O)oc2c(C(CCN3CCN(c4ccccc4)CC3)c3ccc(N(C)C)cc3)c(OC)cc(OC)c12 (configuration not stated),3%,-28,-4%,-6%,u,-66*
O=C(c1ccc2nc(N3CCOCC3)sc2c1)N1CCC(Cc2ccccc2)CC1,0.22µM*,0,-1%,u,-4%,-9
